Data taken from ChEMBL document CHEMBL1961873, “Compounds: GSK PKIS; Assays: Nanosyn kinase panel” (2012).

Molecular target: Serine/threonine-protein kinase Chk2 (Homo sapiens) (UniProt O96017);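 further: reported value is the mean inhibition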
Conditions: at 1 µM

Serine/threonine-protein kinase Chk2 (Homo sapiens), sequence (O96017 whole entry): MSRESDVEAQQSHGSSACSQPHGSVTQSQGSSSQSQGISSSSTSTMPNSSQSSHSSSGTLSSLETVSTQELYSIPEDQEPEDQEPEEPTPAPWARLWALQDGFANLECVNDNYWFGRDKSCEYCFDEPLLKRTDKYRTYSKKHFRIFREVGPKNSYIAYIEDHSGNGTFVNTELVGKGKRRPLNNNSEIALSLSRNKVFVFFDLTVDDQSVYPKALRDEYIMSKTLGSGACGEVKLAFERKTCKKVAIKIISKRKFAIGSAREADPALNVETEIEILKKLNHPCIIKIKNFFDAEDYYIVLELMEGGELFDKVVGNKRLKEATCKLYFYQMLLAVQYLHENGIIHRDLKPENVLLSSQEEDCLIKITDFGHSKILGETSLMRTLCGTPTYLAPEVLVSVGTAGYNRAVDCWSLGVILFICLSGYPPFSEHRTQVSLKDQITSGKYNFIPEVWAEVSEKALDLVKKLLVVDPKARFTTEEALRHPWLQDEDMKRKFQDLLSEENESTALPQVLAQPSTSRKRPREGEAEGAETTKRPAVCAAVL

Row | Compound | inhibition [%]
1 | COc1cc(Nc2ncc(-c3ccccc3)o2)cc(OC)c1OC | 1.28
2 | COc1ccc(C2=C(N3CCc4ccccc43)C(=O)NC2=O)cc1 | 3.92
3 | Cc1ccc(C(=O)NC(C)C)cc1-c1ccc(C(=O)NCC2CC2)cc1 | -2.4
4 | NC(=O)c1cc(-c2ccc(F)cc2)cc(-c2ccncc2)c1N | 3.74
5 | Clc1ccc(CNc2nccc(-c3cnn4ncccc34)n2)cc1 | 6.1
6 | O=C1Nc2ccccc2/C1=C/Nc1ccc(-n2cncn2)cc1 | 14.9
7 | Fc1ccc(-c2ncn(C3CCNCC3)c2-c2ccnc(Oc3ccc(F)c(F)c3)n2)cc1 | 2.87
8 | CN(c1ccc(NC(=O)Nc2c(Cl)cccc2Cl)cc1)c1ccnc(Nc2cccc(CS(C)(=O)=O)c2)n1 | 16.8
9 | NC(=O)Cc1ccccc1Oc1nccc(-c2c(-c3ccc(F)cc3)ncn2C2CCNCC2)n1 | 6.05
10 | CN(C)CCOc1ccc(-c2cc(-c3ccc4c(c3)CCC4=NO)c(-c3ccncc3)o2)cc1 | -1.56
11 | CN(C)c1ccc2c(c1)/C(=C/Nc1ccc(S(N)(=O)=O)cc1)C(=O)N2 | 10.6
12 | COc1cc(C)c(N(C)C(=O)CN(C)C)cc1Nc1nc(Nc2cccc(F)c2C(N)=O)c2cc[nH]c2n1 | 8.44
13 | O=C(NCC1CC1)c1ccc(-c2cccc(C(=O)NC3CC3)c2)cc1 | 0.33
14 | COc1cc(N2CCN(C(C)C)CC2)ccc1Nc1nc(Nc2ccc(F)cc2C(=O)NC[C@@H](O)CO)c2cc[nH]c2n1 | 52.4
15 | NC(=O)c1ccc(Oc2nccc(-c3c(-c4ccc(F)cc4)ncn3C3CCNCC3)n2)cc1 | 0.46
16 | COc1cc2ncn(-c3cc(OCCc4ccccc4)c(C(N)=O)s3)c2cc1OC | 4.01
17 | CCc1cccc(CC)c1/C=C/c1cncc(C(=O)NC)c1 | 1.85
18 | COc1ccc2cc(-c3c(-c4ccncc4)nc(-c4ccc([S+](C)[O-])cc4C)n3C)ccc2c1 (configuration not stated) | -5.67

Molecular target: Death-associated protein kinase 1 (Homo sapiens) (UniProt P53355);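 further: reported figure is the mean inhibition of DAPK1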
Conditions: at 0.1 µM

Death-associated protein kinase 1 (Homo sapiens), sequence (P53355 whole entry, looked up): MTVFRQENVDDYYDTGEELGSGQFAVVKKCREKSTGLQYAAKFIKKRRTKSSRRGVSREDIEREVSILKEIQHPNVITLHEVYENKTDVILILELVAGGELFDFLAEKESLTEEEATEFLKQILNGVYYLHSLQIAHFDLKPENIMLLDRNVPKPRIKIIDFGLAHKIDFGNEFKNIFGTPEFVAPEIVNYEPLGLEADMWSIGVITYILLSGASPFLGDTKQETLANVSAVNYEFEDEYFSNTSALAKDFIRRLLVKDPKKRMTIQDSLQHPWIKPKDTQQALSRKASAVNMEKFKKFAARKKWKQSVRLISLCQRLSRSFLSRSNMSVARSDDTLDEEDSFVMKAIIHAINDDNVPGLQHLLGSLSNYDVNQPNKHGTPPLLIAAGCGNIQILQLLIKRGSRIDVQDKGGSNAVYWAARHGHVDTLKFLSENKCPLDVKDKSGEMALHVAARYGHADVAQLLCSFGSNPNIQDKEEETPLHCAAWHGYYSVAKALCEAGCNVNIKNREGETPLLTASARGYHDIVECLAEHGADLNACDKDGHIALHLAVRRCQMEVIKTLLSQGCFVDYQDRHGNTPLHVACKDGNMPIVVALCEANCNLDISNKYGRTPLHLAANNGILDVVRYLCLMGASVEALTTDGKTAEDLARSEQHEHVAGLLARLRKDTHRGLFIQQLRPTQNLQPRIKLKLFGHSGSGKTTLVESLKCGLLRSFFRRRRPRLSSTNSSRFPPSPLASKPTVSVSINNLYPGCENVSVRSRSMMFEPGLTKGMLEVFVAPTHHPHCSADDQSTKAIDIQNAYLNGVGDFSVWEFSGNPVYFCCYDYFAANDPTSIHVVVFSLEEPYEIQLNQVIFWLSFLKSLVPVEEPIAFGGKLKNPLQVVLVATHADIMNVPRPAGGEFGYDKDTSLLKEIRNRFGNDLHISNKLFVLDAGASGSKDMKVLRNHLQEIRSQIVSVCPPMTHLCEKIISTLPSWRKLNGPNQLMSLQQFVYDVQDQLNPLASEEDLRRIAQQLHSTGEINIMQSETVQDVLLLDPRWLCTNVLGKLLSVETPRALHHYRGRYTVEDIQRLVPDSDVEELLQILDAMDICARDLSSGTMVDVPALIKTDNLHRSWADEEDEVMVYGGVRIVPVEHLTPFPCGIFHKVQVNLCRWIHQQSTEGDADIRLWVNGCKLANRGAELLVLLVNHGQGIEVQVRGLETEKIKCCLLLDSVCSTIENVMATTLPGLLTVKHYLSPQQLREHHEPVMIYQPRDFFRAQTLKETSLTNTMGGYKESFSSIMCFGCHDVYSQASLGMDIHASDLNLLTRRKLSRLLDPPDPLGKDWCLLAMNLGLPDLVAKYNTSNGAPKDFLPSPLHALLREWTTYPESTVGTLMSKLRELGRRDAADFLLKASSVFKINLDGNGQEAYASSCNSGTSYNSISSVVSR

Row | Compound | inhibition [%]
19 | O=C(Nc1n[nH]c2cc(-c3ccccc3)ccc12)C1CC1 | 5.91
20 | Cc1ccc(C(=O)NC2CCC2)cc1-c1ccc(C(=O)NCC2CC2)cc1 | 2.9
21 | O=C(Nc1n[nH]c2cc(-c3cc(F)ccc3F)ccc12)C1CC1 | -0.82
22 | CNC(=O)c1cncc(/C=C/c2c(C)cccc2C)c1 | 0.17
23 | O=C(Nc1n[nH]c2nc(-c3ccc(O)cc3)c(Br)cc12)C1CC1 | 5.9
24 | NS(=O)(=O)c1ccc(N/N=C2\C(=O)Nc3ccc(-c4cnco4)cc32)cc1 | -1.79
25 | Fc1ccc(-c2ncn(CCCN3CCOCC3)c2-c2ccncc2)cc1 | 0.52
26 | C[C@@H](Oc1cc(-n2cnc3ccc(OCC4CCN(C)CC4)cc32)sc1C(N)=O)c1ccccc1Cl | 7.7
27 | CCc1ccc(Oc2nccc(-c3c(-c4ccc(F)cc4)ncn3C3CCNCC3)n2)cc1 | 4.58
28 | COc1cccc(/C=N/Nc2ncnc3c2cnn3-c2cccc(OC)c2)c1 | -0.06
29 | COc1ccc2cc(-c3c(-c4ccncc4)nc(-c4ccc(S(C)(=O)=O)cc4C)n3C)ccc2c1 | -2.52
30 | CS(=O)(=O)CCNCc1ccc(-c2ccc3ncnc(Nc4ccc(OCc5ccccc5)c(Br)c4)c3c2)o1 | 3.45
31 | Fc1ccc(-c2ncn(C3CCNCC3)c2-c2ccnc(Oc3ccc(Oc4ccccc4)cc3)n2)cc1 | 12.4
32 | O=C1Nc2ccc(I)cc2C1=Cc1cc(Br)c(O)c(Br)c1 | 1.46
33 | COc1cc(Nc2ncc3c(C)nc(-c4cccc(Oc5ccccc5)c4)n3n2)cc(OC)c1OC | 8.86
34 | CN1CCN(CCCNc2nc3ccc(Oc4ccc(NC(=O)Nc5cc(C(F)(F)F)ccc5F)cc4)cc3[nH]2)CC1 | -0.32
35 | COc1cc(Nc2ncc(-c3ccccc3)o2)cc(OC)c1OC | 1.78

Row | Compound | inhibition [%]
36 | COc1ccc(C2=C(N3CCc4ccccc43)C(=O)NC2=O)cc1 | 3.58
37 | Cc1ccc(C(=O)NC(C)C)cc1-c1ccc(C(=O)NCC2CC2)cc1 | -2.08
38 | NC(=O)c1cc(-c2ccc(F)cc2)cc(-c2ccncc2)c1N | 1.26
39 | Clc1ccc(CNc2nccc(-c3cnn4ncccc34)n2)cc1 | 9.28
40 | O=C1Nc2ccccc2/C1=C/Nc1ccc(-n2cncn2)cc1 | 5.75
41 | Fc1ccc(-c2ncn(C3CCNCC3)c2-c2ccnc(Oc3ccc(F)c(F)c3)n2)cc1 | 3.38
42 | CN(c1ccc(NC(=O)Nc2c(Cl)cccc2Cl)cc1)c1ccnc(Nc2cccc(CS(C)(=O)=O)c2)n1 | 4.55
43 | NC(=O)Cc1ccccc1Oc1nccc(-c2c(-c3ccc(F)cc3)ncn2C2CCNCC2)n1 | 2.51
44 | CN(C)CCOc1ccc(-c2cc(-c3ccc4c(c3)CCC4=NO)c(-c3ccncc3)o2)cc1 | -1.01
45 | CN(C)c1ccc2c(c1)/C(=C/Nc1ccc(S(N)(=O)=O)cc1)C(=O)N2 | 1.57
46 | COc1cc(C)c(N(C)C(=O)CN(C)C)cc1Nc1nc(Nc2cccc(F)c2C(N)=O)c2cc[nH]c2n1 | 0.19
47 | O=C(NCC1CC1)c1ccc(-c2cccc(C(=O)NC3CC3)c2)cc1 | 2.26
48 | COc1cc(N2CCN(C(C)C)CC2)ccc1Nc1nc(Nc2ccc(F)cc2C(=O)NC[C@@H](O)CO)c2cc[nH]c2n1 | 9.94
49 | NC(=O)c1ccc(Oc2nccc(-c3c(-c4ccc(F)cc4)ncn3C3CCNCC3)n2)cc1 | -2.59
50 | COc1cc2ncn(-c3cc(OCCc4ccccc4)c(C(N)=O)s3)c2cc1OC | 2.25
51 | CCc1cccc(CC)c1/C=C/c1cncc(C(=O)NC)c1 | 2.61
52 | COc1ccc2cc(-c3c(-c4ccncc4)nc(-c4ccc([S+](C)[O-])cc4C)n3C)ccc2c1 (configuration not stated) | -9.46
